Test results taken from the supplement of paper PMC6555819.

Experiments:
Assay in all cases: PBM binding z-score (relative to random genomic background probes); higher = stronger binding; sequences stand for … in GC…GCGATTGACAGCGTAGAATGAAGG
[1] = tested on: PPARg:RXRa DBDmut IVT, anti-RXR (DBD mutation: RXRa K156A/R161A, NR concentration 270 nM, RXRa partner concentration 90 nM)
Outline: (§1)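 Custom Agilent 4×180K protein-binding microarrays carried double-stranded probes. Their 34-nt variable regions held direct-repeat seeds, single-nucleotide variants, half-site ablations and random human genomic background sequences. Arrays were incubated 1 h with ligand-free nuclear receptor dimers in PBS pH 7.4, 2% milk, 0.02% Triton X-100, 1 mM DTT, 0.2 mg/mL BSA and 0.4 mg/ml salmon testes DNA. Antibodies against each partner (one per run) detected binding, and scanned fluorescence was regression-normalized. Binding z-scores use random background probes as reference.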

[2] = tested on: PPARg:RXRa IVT, anti-PPARg (NR concentration 270 nM, RXRa partner concentration 90 nM)
Outline: as §1

[3] = tested on: PPARg DBDmut:RXRa IVT, anti-PPARg (DBD mutation: PPARg1 K132A/R137A, NR concentration 270 nM, RXRa partner concentration 90 nM)
Outline: as §1

[4] = tested on: PPARg DBDmut IVT, anti-PPARg (DBD mutation: PPARg1 K132A/R137A, NR concentration 270 nM)
Outline: as §1

[5] = tested on: PPARg homodimer (NR concentration 180 nM)
Outline: as §1

[6] = tested on: PXR:RXRa (NR concentration 270 nM, RXRa partner concentration 90 nM)
Outline: as §1

[7] = tested on: PXR homodimer (NR concentration 270 nM)
Outline: as §1

[8] = tested on: RARa:RXR (NR concentration 270 nM, RXRa partner concentration 90 nM)
Outline: as §1

[9] = tested on: RARa homodimer (NR concentration 270 nM)
Outline: as §1

[10] = tested on: RARb:RXRa (NR concentration 270 nM, RXRa partner concentration 90 nM)
Outline: as §1

| Sequence | PBM binding z-score [1] | PBM binding z-score [2] | PBM binding z-score [3] | PBM binding z-score [4] | PBM binding z-score [5] | PBM binding z-score [6] | PBM binding z-score [7] | PBM binding z-score [8] | PBM binding z-score [9] | PBM binding z-score [10] |
| --- | --- | --- | --- | --- | --- | --- | --- | --- | --- | --- |
| TCTTGTAGATCAAGCAGGTTAAAAAAGCCTGAGT | 1.71 | 0.721 | 0.175 | 0.427 | 0.249 | 0.876 | 0.157 | 0.523 | 0.0055 | 0.189 |
| ATCGAGAGGTCGAAGGTGAGTATACCCACCCGAA | -0.545 | 1.62 | 0.516 | 0.104 | 0.129 | 2.42 | -0.494 | 3.29 | -0.646 | 2.8 |
| TGTCAAAGTTCAAAGGTACCGTAAGTATCCACAC | 0.615 | 4.3 | 1.2 | 0.655 | 1.97 | 5.17 | 3.76 | 4.94 | 0.937 | 4.89 |
| CCATACAGGTGAGAAGGTAACTCAGCCTCGATTA | 2.08 | 1.63 | 0.397 | 0.148 | 0.629 | 0.166 | 0.14 | 0.725 | 1.02 | 0.628 |
| CAAACTAGGTCAAGAGGTCAAAGCCCGCTTCCCG | 8.12 | 8.64 | 4.39 | 2.45 | 7.29 | 6.42 | 1.66 | 7.68 | 2.35 | 5.54 |
| TCTTGTAGATTAGCAGGTTAAGAAAGCTGGCCAA | 1.76 | 0.791 | -0.369 | -0.0447 | 0.0886 | 0.329 | 0.0335 | 0.552 | 0.796 | 0.197 |
| TAGAGTAGGTTAGTCGGGGCATTCAGCCAACATA | 3.08 | 3.62 | 0.961 | 1.55 | 1.27 | 0.576 | 0.756 | 0.643 | 1.35 | 1.1 |
| GTACCAAGGTGAATAGGTCGTTGAAGAGTAGGCG | 1.8 | 2.92 | 0.0444 | -0.34 | 1.08 | 1.12 | 0.219 | 1.79 | 0.784 | 1.94 |
| CCTACTGTGCCATCAGGTCATTGATATCAACGTT | 4.55 | 4.14 | 2.09 | 1.29 | 2.2 | 2.45 | 1.76 | 2.79 | 2.21 | 2.25 |
| TTTCCAAGGTGAAGGTCGTTGATCCCTCTGTAGA | 1.63 | 3.3 | -0.24 | 0.793 | 1.03 | 1.68 | 0.247 | 2.21 | -0.347 | 2.29 |
| ATATGTAGGTTCTCGGGTCATTCAGTTTGCGCAT | 4.81 | 4.65 | 1.63 | 2.01 | 1.96 | 4.05 | 8.95 | 3.37 | 1.01 | 2.15 |
| GCATATAGTTAATACAAGGTGAAAGTCCGATTGT | 0.418 | 0.597 | 0.14 | 1.15 | 0.564 | 0.322 | 0.372 | 0.691 | 0.956 | 0.235 |
| CCGGCTGGGGCAAAGGTTACCATACTCAGTACGA | 0.545 | 3.78 | -0.945 | -1.06 | 1.1 | 2.59 | -0.422 | 3.83 | -0.653 | 2.41 |
| ATCTCGAGGTAAAAGTTCAGTGAATCCCGAGGAT | -0.0537 | 2.11 | 0.38 | 0.58 | 0.813 | 2.53 | 0.878 | 2.6 | -0.00487 | 2.54 |
| CGAACTAGGTCATTGTCAGGACAGTGAATAGTAA | 8.22 | 8.47 | 5.17 | 6.24 | 3.98 | 1.84 | 0.47 | 2.49 | 0.423 | 3.48 |
| CAAACTAGGACAAGGTCAAAGTCGGTTTGTGCCA | 5.64 | 5.61 | 1.68 | 1.21 | 2.27 | 4.44 | 1.41 | 4.44 | 0.511 | 3.83 |
| TCATATAGTTAAAGGTGAAAGTCGAACGATATGA | 1.5 | 1.85 | 0.7 | 1.07 | 1.1 | 0.912 | -0.26 | 1.47 | 0.716 | 2.05 |
| TAGCCTAGGTCATTCAGGGACCAGTATAGAAAGC | 0.873 | 2.72 | 0.102 | -0.132 | 0.904 | 1.67 | -0.229 | 2.18 | -0.017 | 3.57 |
| TAGCCTAGGTCGTTGGGCCAGTATAGTACGCATC | -0.226 | 0.592 | -0.845 | -0.754 | -0.186 | -0.0683 | -0.446 | 0.0528 | -0.627 | 1.02 |
| CGTCCAAGGTCATAGGAGGTCAGTAAAGACAGAT | 3.22 | 4.57 | 1 | 1.13 | 5.13 | 6.88 | 4.18 | 6.22 | 2.02 | 5.38 |
| TTACCAAGGTGAGCTGAGGGCGTTGATCCAACTC | 1.02 | 1.45 | 0.0128 | -0.0146 | -0.525 | 3.08 | -0.168 | 1.11 | -0.757 | 1.1 |
| TTACCAAGGTGAGCTGAGGCCGTTGATCCAACTC | 0.88 | 1.24 | -0.955 | -0.387 | -0.831 | 2.17 | -0.968 | 1.15 | -1.4 | 1.09 |
| CGAACTAGATCAAGGACAGTGAATCTCCGCACGC | 1.97 | 0.649 | -0.11 | -0.153 | 0.0368 | -0.495 | -0.0304 | -0.24 | 0.262 | 0.0814 |
| TCGAGTAGGTTAGGGGCATTAAGAATGGCGTCGA | 2.21 | 1.23 | -0.687 | -1.11 | 0.475 | 0.596 | 0.671 | 0.713 | -0.193 | 1.04 |
